Source: PubChem (Broad Institute)
MITF TRPM1 HTS: increases MITF-driven TRPM1 promoter luciferase signal. SK-MEL-5 TRPM1-promoter luciferase, 24 h; % of positive control, neutral wells = 0. activation, % at 12.5 µM. actives 0.75% (n = 300,000). AID 588334;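 active = mean activation of at least 80% with every replicate also reaching 80%; inconclusive = mean reaches 80% but some replicate falls short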;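 note: 0% = neutral control wells and 100% = parthenolide positive control wells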
Wnt act: Wnt/beta-catenin pathway activation. Wnt/beta-catenin reporter cell assay, activator, plate reader. activation, % at 9.35 µM. actives 1.2% (n = 300,000). AID 743398; in the data active = activation above about 30%, passing the limit was not always enough; inconclusive = no clear call, values can overlap the other calls;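 note: 0% = neutral control wells and 100% = positive control wells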
esBAF inh: blocks esBAF chromatin remodeling in mouse ES cells | reporter increase, % at 12.5 µM | Bmi1-luciferase knock-in reporter, 24 h; 100% = twice the neutral-well signal | AID 602393 | actives 2% (n = 350,000); in the data active = activation above about 40%; inconclusive = no clear call, values can overlap the other calls;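 note: 0% = median of the plate's neutral control wells and 100% = double that signal; a rise in the Bmi1 reporter signal indicates esBAF inhibition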
Rtt109 HAT inh: blocks Candida albicans Rtt109/Vps75 acetyltransferase activity; inhibition, % at 34.9 µM; purified Rtt109/Vps75, ThioGlo CoA-SH fluorescence, 4 h; AID 540336; actives 0.16% (n = 330,000);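 active = inhibition of at least 50% in every replicate; inconclusive = best replicate reaches 50% inhibition but some replicates fall short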
Target sequence (Q5AAJ8 whole entry, looked up): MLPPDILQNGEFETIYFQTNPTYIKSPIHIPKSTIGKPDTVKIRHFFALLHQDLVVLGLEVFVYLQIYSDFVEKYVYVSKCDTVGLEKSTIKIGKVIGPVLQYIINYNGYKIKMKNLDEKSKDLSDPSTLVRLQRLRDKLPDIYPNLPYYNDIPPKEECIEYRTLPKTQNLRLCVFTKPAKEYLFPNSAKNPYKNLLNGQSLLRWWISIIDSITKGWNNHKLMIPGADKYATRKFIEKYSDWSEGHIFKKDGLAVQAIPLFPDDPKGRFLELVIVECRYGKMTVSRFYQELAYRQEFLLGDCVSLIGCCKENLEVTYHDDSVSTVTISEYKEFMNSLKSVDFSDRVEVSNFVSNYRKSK
C2C12 statin: suppression of simvastatin myotoxicity. C2C12 myotubes + simvastatin, ATP luminescence, 48 h; scaled: DMSO 0, geranylgeraniol control 100. rescue of ATP level, % at 7.49 µM. actives 0.78% (n = 330,000);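 active = mean ATP rescue above about 67%, or every replicate alone reaching that limit, limit read from the data, passing the limit was not always enough; inconclusive = no clear call, values can overlap the other calls; inactive = mean under the limit and some replicate under it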;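 note: myotubes were challenged with 10 µM simvastatin during compound exposure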
* hit, by the source's call; ? = inconclusive; / = no result shown; ! = repeats disagree. Rows were chosen to be rich in hits. Some 3.1% of all compounds tested hit in one or more screens of this group.

SMILES	MITF TRPM1 HTS	Wnt act	esBAF inh	Rtt109 HAT inh	C2C12 statin
COC(=O)[C@H]1[C@H](CO)[C@H]2Cn3c(ccc(-c4ccccc4F)c3=O)[C@@H]1N2	/	/	1	/	-30
CC=Cc1ccc2n(c1=O)C[C@H]1[C@H](CO)[C@@H](C(=O)N(C)C)N[C@@H]21 (mixture of isomers)	/	/	3	/	1
O=c1c2ccccc2[nH]c(=S)n1-c1cccc(C(F)(F)F)c1	/	-4	9	/	-3
Cn1cc(C(=O)OCC(=O)N2CCCCC2)c2ccccc21	9	50*	28	-15	2
O=C(c1ccccc1)C(CN1CCCC1)c1ccccc1 (stereo not given)	-99	/	/	-2	/
C[C@H]1CC[C@H]2NCCN[C@H]2C1	4	8	/	56*	/
CCOC(=O)[C@]12Cc3cc(Cl)ccc3[C@H]1N(Cc1ccccc1)C(=O)c1ccccc12	1	-5	0	-4	29
c1ccc(Nc2ccc(Nc3ccccc3)cc2)cc1	86*	30	39	-4	11
NNCc1ccccc1	32	13	49*!	5	9
CCCN1[C@@H]2c3ccc(-c4ccc(F)cc4)c(=O)n3C[C@H]1[C@H](CO)[C@H]2C(=O)OC	/	/	-3	/	-3
O=C(Nc1ccc(Cl)c(Cl)c1)c1ccco1	54	9	60*	-2	2
Cc1cc(C=C2C(=O)NC(=S)NC2=O)c(C)n1C1CCCC1	32	6	48*	0	6
COC(=O)[C@H]1[C@H](CO)[C@H]2Cn3c(ccc(-c4ccccc4)c3=O)[C@@H]1N2C(=O)c1ccccc1F	/	/	-3	/	-15
COC(=O)[C@@H]1[C@@H](CO)[C@@H]2Cn3c(ccc(C4=CCCCC4)c3=O)[C@H]1N2C(=O)NC(C)C	/	/	3	/	-2
CCOC(=O)[C@]12Cc3cc(N(C)C)ccc3[C@H]1N(Cc1ccccc1)C(=O)c1ccccc12	3	0	3	3	95*
COC(=O)[C@H]1[C@H](CO)[C@H]2Cn3c(ccc(C4=CCCC4)c3=O)[C@@H]1N2C(=O)C1CCCCC1	/	/	-1	/	8
O=C(OCc1ccccc1)N1CCC2CC1c1cc(N3Cc4ccccc4-n4nncc4C3)ccc12 (stereo not given)	/	?	77*	/	3
C[C@]12CC[C@@H]3c4ccc(O)c(O)c4CC[C@H]3[C@@H]1CC[C@@H]2O	-2	-1	-7	132*	0
Cc1ccc(-n2c(=S)[nH]c3ccccc3c2=O)cc1F	/	13	61*	/	-11
O=C(O)[C@@H]1[C@@H](CO)[C@@H]2Cn3c(ccc(-c4cncnc4)c3=O)[C@H]1N2C(=O)NC1CCCC1	/	/	2	/	-5
Cc1cccc(N=Nc2ccc(N(C)C)cc2)c1	56	49*	2	3	2
O=C1NC(=S)N(c2ccc(F)cc2)C(=O)/C1=C\c1ccoc1	-11	/	-8	4	-2
CC(C)n1nnnc1CN1CCN(C)CC1	-4	/	-7	-4	99*
O=C(Cc1ccncc1)N1CCCCN2[C@H](CO)[C@H](c3ccc(C#Cc4ccccc4F)cc3)[C@H]2C1	/	/	0	/	-17
O=C1NC(=S)N(c2ccc(Cl)cc2)C(=O)/C1=C/N1CCN(C(=O)c2ccco2)CC1	-11	10	0	3	77*
SMILES	MITF TRPM1 HTS	Wnt act	esBAF inh	Rtt109 HAT inh	C2C12 statin
COC(=O)[C@H]1[C@H](CO)[C@H]2Cn3c(ccc(-c4ccccc4)c3=O)[C@@H]1N2CC1CC1	/	/	-7	/	5
C=C1C(=O)O[C@@H]2C[C@@H](C)[C@@H]3C4OC4C(=O)[C@@]3(C)[C@@H](O)[C@H]12 (stereo not given in full)	-100	-26	12	7	80*
COc1ccc(C2c3c(nc(C)[nH]c3=O)Oc3c2c(=O)oc2ccccc32)cc1 (stereo not given)	/	36*	/	/	/
CN1CCN(c2nccc3c2ncn3C)CC1	1	-4	3	7	101*
O=C(Nc1ccc(F)cc1)c1c(O)c2c(n(Cc3ccccc3)c1=O)CCCC2	12	-4	/	50*	/
CN(C)c1ccccc1	/	0	-1	/	3
c1ccc(CNC2CCCCCCC2)cc1 (tested in a mixture with another compound)	14	3	/	8	/
CC(=O)c1ccc2c(c1)C1C(Cl)C(Sc3ccccc3[N+](=O)[O-])CC1C(c1ccccc1)N2 (stereo not given)	-15	-5	/	2	/
CCC(=NCc1cccnc1)c1c(O)n(C2CCCCC2)c(=O)[nH]c1=O	-8	1	-2	14	4
COc1ccc(NC2=NC(C)(C)CS2)cc1	95*	7	28	-3	-1
COC(=O)[C@H]1[C@H](CO)[C@H]2Cn3c(ccc(-c4cccc(OC)c4)c3=O)[C@@H]1N2C(=O)c1cnccn1	/	/	3	/	-12
O=C(C1CC(c2ccc(Cl)c(Cl)c2)=NO1)N1CCC2(CC1)OCCO2 (stereo not given)	117*	/	80*	0	2
CC1CCN(C(CC(=O)c2ccccc2)C(=O)c2ccccc2)CC1 (stereo not given)	2	51*	24	0	0
CC(=O)c1ccc2c(c1)C1C(Cl)C(Sc3ccccc3[N+](=O)[O-])CC1C(c1ccccc1[N+](=O)[O-])N2 (stereo not given)	-3	-8	2	-7	81*
O=c1c2ccccc2[nH]c(=S)n1-c1ccc2c(c1)OCCO2	/	37*	/	-3	/
CCC(=Nc1ccc2c(c1)CCC2)c1c(O)n(C)c(=O)n(C)c1=O	-13	/	9	1	112*
O=[N+]([O-])c1ccc(Nc2ccccc2)cc1	16	1	4	9	1
COC(=O)[C@@H]1[C@@H](CO)[C@@H]2Cn3c(ccc(-c4ccc(F)cc4)c3=O)[C@H]1N2Cc1ccccc1	/	/	0	/	32
C/C(=N\N1CCCCCC1)c1c(O)n(-c2ccc(Cl)cc2)c(=O)[nH]c1=O	21	3	12	-7	4
C=CCNC(=S)Nc1ccc(OC(=O)Nc2ccc(Cl)c(Cl)c2)cc1	1	2	-1	-4	-12
C/C(=N\NC(=O)c1ccccc1)c1c(O)n(C2CCCCC2)c(=O)[nH]c1=O	-5	0	1	1	95*
O=C(C1CC(c2ccc(F)cc2)=NO1)N1CCC2(CC1)OCCO2 (stereo not given)	52	19	/	-10	/
Cc1cc(C=C2C(=O)N(C)C(=S)N(C)C2=O)c(C)n1C1CCCCC1	7	/	/	39	/
O=C(O)[C@@H]1[C@@H](CO)[C@@H]2Cn3c(ccc(C4=CCCC4)c3=O)[C@H]1N2C(=O)Cc1ccccn1	/	/	2	/	12
C#CCNc1ccncc1S(=O)(=O)NC(=O)NC(C)C	2	/	0	6	128*
CN1/C(=C\C=Nc2ccccc2)C(C)(C)c2ccccc21	-6	-2	-46	20	85*
CCC(=NCCO)c1c(O)n(-c2ccc(Cl)cc2)c(=O)[nH]c1=O	-5	-1	1	14	114*
COC(=O)[C@H]1[C@H](CO)[C@H]2Cn3c(ccc(/C=C/c4ccccc4)c3=O)[C@@H]1N2C(=O)C1CC1	/	/	1	/	6
CC(=NCc1cccnc1)c1c(O)n(C2CCCCC2)c(=O)[nH]c1=O	16	-4	-5	7	113*
C[C@H]1CN([C@@H](C)CO)C(=O)CCCn2cc(nn2)CO[C@H]1CN(C)C(=O)Oc1cccc2ccccc12	/	/	2	/	15
